CYP2C19 inhib = human CYP2C19 inhibition. CYP2C19 Supersomes, luciferin-H EGE luminescence, 30 min. AID 778. actives 21% (n = 96,000). inhibition, % at 5 µM;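 active means CYP2C19 inhibition above a set limit at 5 µM in the primary screen, cut at about 50% in these data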;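 further: plate controls were negative control wells for no effect and 2.5 mM tranylcypromine positive control for full effect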
Cav3 T inh = inhibitors of human Cav3.2 T-type calcium channel; Cav3.2-expressing cells, Fluo-4 calcium fluorescence FDSS; hits give low values; AID 449739; actives 4% (n = 100,000); B-score at 10 µM; O95180;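 active means single-dose well whose peak fluorescence ratio is a statistical outlier from its plate by either plate-standardised score or position-corrected B-score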
CYP2C9 inh = inhibitors of human CYP2C9; P11712; CYP2C9 Supersomes, luciferin-H conversion, luminescence; inhibition, % at 5 µM; actives 20% (n = 96,000); AID 777;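 active means blocking of liver enzyme CYP2C9 beyond about 50% at 5 µM, limit read from the data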
Target sequence (P11712 whole entry, looked up): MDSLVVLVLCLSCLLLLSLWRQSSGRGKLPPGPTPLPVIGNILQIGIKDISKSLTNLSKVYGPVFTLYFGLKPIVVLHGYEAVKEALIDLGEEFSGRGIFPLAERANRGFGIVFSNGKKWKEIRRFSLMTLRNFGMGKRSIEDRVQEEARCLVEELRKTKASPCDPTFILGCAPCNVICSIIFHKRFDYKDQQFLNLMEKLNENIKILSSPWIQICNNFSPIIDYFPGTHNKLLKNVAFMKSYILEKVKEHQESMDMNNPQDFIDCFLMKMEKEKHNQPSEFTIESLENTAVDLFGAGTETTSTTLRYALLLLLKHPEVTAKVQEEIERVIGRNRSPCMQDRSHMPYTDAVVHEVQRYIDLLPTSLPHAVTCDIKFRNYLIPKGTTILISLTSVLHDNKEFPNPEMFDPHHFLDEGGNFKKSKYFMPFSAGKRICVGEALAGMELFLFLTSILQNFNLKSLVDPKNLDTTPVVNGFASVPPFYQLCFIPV
CYP2C19 activ = activators of human cytochrome P450 2C19. recombinant CYP2C19, luciferin-H EGE luminescence; hits give high values; 0 = fully inhibited enzyme, 1 = untreated enzyme. activation factor at 5 µM. P33261. 96,000 tested, under 10 active;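 active means activation factor of at least 2 at 5 µM in the primary screen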;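 further: 0 = wells with 2.5 mM tranylcypromine and 1 = vehicle-only wells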
CYP2C9 activ = CYP2C9 (human) activation. recombinant CYP2C9, luciferin-H conversion, luminescence; hits give high values; factor 1 = untreated enzyme, 0 = blocked. activation factor at 5 µM. actives 1.4% (n = 96,000);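 active means activation factor of 2 or more for CYP2C9 at a 5 µM dose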;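 further: 0 = sulfaphenazole-blocked wells and 1 = vehicle-only wells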
* hit, by the source's call; . = not tested or not shown. Most compounds without a hit are left out; they make up all but 27% or so of the library.

SMILES	CYP2C19 inhib	Cav3 T inh	CYP2C9 inh	CYP2C19 activ	CYP2C9 activ
CC(CN1CCCC1)OC(=O)COc1ccccc1 (centres undefined)	-16	-0.02	3	1.2	1
C[C@@H]1NC(=O)c2cc([N+](=O)[O-])cc(I)c2NCCCC[C@@H](C(N)=O)NC(=O)[C@H](CC(N)=O)NC1=O	.	0.72	.	.	.
COC(=O)c1ccccc1NC(=O)CSc1n[nH]c(C)n1	.	0.0047	.	.	.
CCOc1ccccc1NC(=O)c1cc(Cl)ccc1NC(=O)c1ccco1	-3	-0.076	1	1	1
COC(=O)c1cc(NC2c3ccccc3C(=O)N2Cc2ccco2)cc(C(=O)OC)c1 (centres undefined)	77*	-0.03	31	0.2	0.7
O=C(COC(=O)C1CC2C=CC1C2)Nc1ccc2c(c1)OC(F)(F)O2 (centres undefined)	.	-5.5*	.	.	.
COc1ccc(Cc2nc(C(=O)Nc3ccc(F)cc3)cs2)cc1	89*	-4.1	87*	0.1	0.1
O=C(NCc1nnc(SCC(=O)N2CCCC2)o1)c1c(F)cccc1Cl	3	0.2	13	1	0.9
O=C(c1ccc(Cl)s1)N1CCN(c2ccccc2)CC1	.	-0.63	.	.	.
COC(=O)c1ccccc1NC(=O)Cn1cc(Br)cn1	60*	0.61	0	0.4	1
COc1ccccc1NC(=O)CN(Cc1ccco1)C(=O)c1cccs1	16	-0.5	27	0.8	0.7
Cc1ccccc1N1OC2C(=O)N(c3ccc(F)cc3)C(=O)C2C1c1ccccn1 (centres undefined)	15	0.24	6	0.8	0.9
CCOC(=O)CCc1nc2ccccc2[nH]1	69*	0.59	24	0.3	0.8
NC(=O)CSc1nnc(C2CC2)n1Cc1ccccc1	-5	0.73	4	1	1
COc1ccc(-c2nc(CNS(=O)(=O)c3cc(OC)ccc3OC)cs2)cc1	70*	-3.2	72*	0.3	0.3
COC(=O)C1=C(C(=O)OC)[C@@H]2N(Cc3ccccc3)c3ccccc3[C@@]23C[C@@H](C(=O)OC)N(C(=O)C2CCC2)C3=N1	.	-1.4	.	.	.
O=C(CCN1CCN(c2ccccc2F)CC1)Nc1ccc2c(c1)OCO2	71*	-0.033	88*	0.3	0.1
O=C(OCCN=C1NS(=O)(=O)c2ccccc21)C1CC(=O)N(c2ccc(Cl)cc2)C1 (centres undefined)	44	1	63*	0.6	0.4
Cc1ccc(-n2nnnc2SCn2nnc3ccccc3c2=O)c(C)c1	30	-4.2	-66	0.7	1.7
CN(C)c1ccc(C2C3C(=O)N(c4ccc(C(=O)O)cc4)C(=O)C3ON2c2ccccc2)cc1 (centres undefined)	1	-0.0016	11	1	0.9
COc1cccc(C(=O)Nc2nnc(-c3ccc(Cl)cc3)o2)c1	.	-5.4*	.	.	.
Cc1cccc(OCCCOc2cccc3cccnc23)c1C	56*	-2.2	-82	0.4	1.8
O=C(CCc1nc2ccccc2[nH]c1=O)OCC(=O)N1CCc2ccccc21	24	-0.0059	28	0.8	0.7
COC(=O)C(C(=O)OC)N1C(=O)CCC1=O	-11	0.57	-4	1.1	1
CCOC(=O)c1oc2ccccc2c1CSc1nnnn1-c1ccccc1	20	0.51	37	0.8	0.6
SMILES	CYP2C19 inhib	Cav3 T inh	CYP2C9 inh	CYP2C19 activ	CYP2C9 activ
CCOc1ccc(CC(=O)N2CCN(c3ccc(N4CCOCC4)nn3)CC2)cc1OCC	-1	.	8	1	0.9
Cc1csc(N(C)C(=O)CSc2nnc(COc3cccc4ccccc34)o2)n1	20	-0.0067	-32	0.8	1.3
CCN(c1ccccc1)S(=O)(=O)c1ccc(F)cc1	42	0.12	25	0.6	0.8
O=C(CSc1nc(-c2ccccc2Cl)ns1)NCc1ccco1	36	-1.1	63*	0.6	0.4
CCOC(=O)c1c(C)nc2sc(C(=O)Nc3ccc(C(C)=O)cc3)c(N)c2c1-c1ccc(OC)cc1	60*	0.036	62*	0.4	0.4
C[C@H]1CC[C@@]2(O[C@H](CCO)C[C@H](O)[C@H]2O)O1	.	0.24	.	.	.
CCN1CCc2nc(NC(=O)c3ccccc3)sc2C1	2	.	0	1	1
NS(=O)(=O)c1ccc(CCNC(=O)c2ccc(S(=O)(=O)N3CCCCC3)cc2)cc1	40	-0.053	61*	0.6	0.4
COc1cccc(Cn2nnc3c(=O)[nH]c(C4CCCN(C(=O)c5ccccc5Cl)C4)nc32)c1 (centres undefined)	39	0.3	83*	0.6	0.2

Screening results as filed in PubChem.
